# Reference: PubChem BioAssay (NCATS)
# Values joined by “and” are separate entries in the source; they are usually repeats but may differ in a detail not shown here. Equal values may be shown once. Active and inactive are the calls of the source. Unless noted, the call rests on the fitted dose curve.
# Legend:
# [1] = qHTS assay for small molecule agonists of the antioxidant response element (ARE) signaling pathway (AID 651741; active means well fitted activation curve with a large enough effect in the signal ratio; inconclusive means small, poorly fitted or top-dose-only effect, or effect the other way, or a change in a side signal; the % refers to the signal ratio; further: potency means the concentration at half of the fitted maximal effect)
# Outline: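 Compounds in DMSO are pinned onto HepG2 ARE-bla cells (2,000/well) that were preincubated 5 h; plates stay 16 h at 37 C, then beta-lactamase activity is detected with LiveBLAzer B/G substrate by fluorescence.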
# [2] = molecular target: Estrogen receptor (Homo sapiens) (UniProt P03372); test: qHTS assay for small molecule antagonists of estrogen receptor alpha signaling (AID 588513; active means well fitted curve in the direction sought with a large enough effect in the signal ratio, with a control signal flat, not every such curve was filed as active; inconclusive means small, poorly fitted or top-dose-only effect, or effect the other way, or a change in a side signal; inactive means no such curve, though single readings can be large or run the other way; the % refers to the signal ratio; further: potency means the concentration at half of the fitted maximal effect)
# Outline: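 Antagonist mode: inhibition of 0.5 nM 17-beta-estradiol-driven beta-lactamase reporter in HEK 293 ER-alpha-UAS-bla cells, 18 h at 37C, CCF4 readout after 2 h at RT. Normalised to estradiol and DMSO; titration fitted to Hill.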
# [3] = molecular target: Estrogen receptor (Homo sapiens) (UniProt P03372); test: qHTS assay for small molecule agonists of estrogen receptor alpha signaling (AID 588514);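 further: 0% = vehicle only and 100% = reference agonist; nearly all actives have a fitted effect of over 70% in size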
# Outline: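 ER-alpha-UAS-bla GripTite HEK293 cells, 5000/well in 2% charcoal/dextran-stripped FBS medium, treated with compound titrations 18 h at 37 C. CCF4 beta-lactamase read by fluorescence after 2 h RT; normalised to 20 nM 17-beta-estradiol (100%) and DMSO (0%), Hill fit for EC50 and efficacy.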
# [4] = molecular target: Glucocorticoid receptor (Homo sapiens) (UniProt P04150); test: qHTS assay for small molecule agonists of glucocorticoid receptor signaling (AID 588532; active means well fitted curve in the direction sought with a large enough effect in the signal ratio, with a control signal flat; inconclusive means small, poorly fitted or top-dose-only effect, or a change in a side signal; inactive means no such curve, though single readings can be large or run the other way; the % refers to the signal ratio;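 further: 100% = dexamethasone at 0.1 µM and 0% = DMSO only wells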); conditions: HeLa MMTV-bla, beta-lactamase ratio, agonist, 18 h; stronger effect = higher value; percent of dexamethasone control, DMSO zero
# Outline: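 MMTV-bla HeLa, beta-lactamase reporter; medium with 1% charcoal/dextran-stripped FBS; cpds up to 92 uM, 18 h, 37 C; CCF4 readout 460/530 nm; Hill fit → EC50, efficacy vs 0.1 uM dexamethasone = 100%.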
# [5] = molecular target: Vitamin D3 receptor (Homo sapiens) (UniProt P11473); test: qHTS assay for small molecule antagonists of vitamin D receptor signaling (AID 588541); further: potency means the concentration at half of the fitted maximal effect
# Outline: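 VDR-UAS-bla HEK293T cells (2000/well, 2% charcoal-stripped FBS) were treated with titrated compounds plus 1-alpha,25-dihydroxyvitamin D3 (50 nM or 3 nM final) for 16 h at 37 C. CCF4 beta-lactamase fluorescence was read; Hill fits gave IC50.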
# [6] = qHTS assay for small molecule antagonists of retinoid X receptor alpha signaling (AID 588546; active means well fitted inhibition curve with a large enough effect in the signal ratio, with a control signal flat, not every such curve was filed as active; inconclusive means small, poorly fitted or top-dose-only effect, or effect the other way, or a change in a side signal; inactive means no such curve, though single readings can be large or run the other way; the % refers to the signal ratio; further: potency means the concentration at half of the fitted maximal effect;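 on max response: cells stimulated with 9-cis-retinoic acid as agonist; on the % scale 0 is the no-effect control and ±100 the full control effect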); conditions: HEK293T RXRa-UAS-bla, beta-lactamase ratio, antagonist mode; measured here: W530 green channel, cytotoxicity proxy
# Outline: (§1)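 Beta-lactamase reporter inhibition, read as CCF4 fluorescence ratio (ex 405, em 460/530 nm) after 2 h at RT. HEK293T UAS-bla cells, 2500/well, were stimulated with 9-cis-RA at 500 or 100 nM final alongside test compound for 18 h at 37 C.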
# [7] = molecular target: Retinoic acid receptor RXR-alpha (Homo sapiens) (UniProt P19793); test: as above; conditions: HEK293T RXRa-UAS-bla, beta-lactamase ratio, antagonist mode
# Outline: as §1
# [8] = molecular target: Thyroid hormone receptor beta (Homo sapiens) (UniProt P10828); test: qHTS assay for small molecule antagonists of thyroid hormone receptor beta signaling (AID 588547; active means well fitted inhibition curve with a large enough effect in the signal ratio, with a control signal flat, not every such curve was filed as active; inconclusive means small, poorly fitted or top-dose-only effect, or effect the other way, or a change in a side signal; the % refers to the signal ratio;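 further: cells stimulated with 0.4 nM T3 agonist during compound exposure; series mostly up to about 77 µM; on the % scale 0 is the no-effect control and ±100 the full control effect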); conditions: TR-UAS-bla HEK293, beta-lactamase ratio, antagonist mode, 18 h
# Outline: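 TR-UAS-bla GripTite HEK293 cells in 2% charcoal/dextran FBS medium were preincubated 4 h at 37 C, given compound (0.59 nM to 92 uM) plus 0.4 nM T3 (final) for 18 h, then CCF4 for 2 h at RT; Hill fit gave IC50.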
# [9] = molecular target: Vitamin D3 receptor (Homo sapiens) (UniProt P11473); test: qHTS assay for small molecule agonists of vitamin D receptor signaling (AID 588543);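 further: 0% = DMSO basal and 100% = reference agonist control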
# Outline: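 Agonist-mode beta-lactamase reporter: HEK293T VDR-UAS-bla cells in charcoal-stripped 2% FBS, compound series 16 h 37 C, CCF4 2 h RT. EC50 from Hill fit, scaled against DMSO and 50 nM calcitriol control.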
# [10] = qHTS assay for small molecule activators of the p53 signaling pathway (AID 651743; active means well fitted activation curve with a large enough effect in the signal ratio, not every such curve was filed as active; inconclusive means small, poorly fitted or top-dose-only effect, or a change in a side signal; the % refers to the signal ratio; further: potency means the concentration at half of the fitted maximal effect; on activation: series mostly up to about 92 µM; % of control where 0% means no effect); conditions: HCT-116 p53RE-bla, beta-lactamase FRET ratio, 16 h; activation: stronger effect = higher value
# Outline: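 Cell-based beta-lactamase reporter (p53 response elements, HCT-116 background). After a 5-hour preincubation, cells received compound for 16 hours at 37 C; substrate development ran 2 hours at room temperature.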
# [11] = qHTS assay for small molecule activators of the nuclear factor-kappa B (NF-kB) signaling pathway (AID 651749; active means well fitted activation curve with a large enough effect in the signal ratio; inconclusive means small, poorly fitted or top-dose-only effect, or a change in a side signal; the % refers to the signal ratio; further: series mostly up to about 77 µM; % of control where 0% means no effect); conditions: NF-kB-bla ME-180 cells, beta-lactamase FRET ratio, 16 h; stronger effect = higher value
# Outline: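 Screening used 2,000 ME-180 reporter cells per well exposed to pinned compound (23 nL) or DMSO; after 16 hr at 37C, beta-lactamase expression under NF-kB control was assessed through FRET.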
# [12] = qHTS assay for small molecule activators of the human pregnane X receptor (PXR) signaling pathway (AID 720659; call rule not given here; further: 0% is about no effect)
# [13] = molecular target: 3',5'-cyclic-AMP phosphodiesterase 4B (Homo sapiens) (UniProt Q07343); test: qHTS Assay for Inhibitors of PDE-IV (AID 607; active means well fitted activation curve with a large enough effect in the main read-out, with a control signal flat, not every such curve was filed as active; inconclusive means small, poorly fitted or top-dose-only effect, or effect the other way, or a change in a side signal; further: % of control where 0% means no effect)
# Outline: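 HEK293 ACTOne cells with CNG channel (1000/well), endogenous PDE4; membrane potential dye, compounds up to 22.9 uM final. Fluorescence Ex 535/Em 590; RO 20-1724 (100 uM final) as reference.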
# [14] = molecular target: Cytochrome P450 2D6 (Homo sapiens) (UniProt P10635); test: qHTS Assay for Inhibitors and Substrates of Cytochrome P450 2D6 (AID 891; active means well fitted inhibition curve with a large enough effect; inconclusive means small, poorly fitted or top-dose-only effect; inactive means no such curve, though single readings can be large or run the other way; further: nearly all actives have a fitted effect of over 60% in size)
# Outline: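 Human CYP2D6 (5 nM) with 30 uM Luciferin-ME EGE (at Km) in 100 mM KPO4, compound preincubated 10 min, then NADPH regeneration system for 60 min at room temperature. Luciferin read by luminescence; normalized to 1.43 uM quinidine.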
# [15] = qHTS assay for small molecule agonists of retinoid X receptor alpha signaling (AID 588544); conditions: HEK293T RXRa-UAS-bla, beta-lactamase reporter, 18 h; 530 nm emission
# [16] = molecular target: Tumor necrosis factor (Homo sapiens) (UniProt P01375); test: qHTS assay to identify small molecules that stimulate Tumor Necrosis Factor-alpha (TNF-alpha) secretion (AID 651757; active means well fitted curve in the direction sought with a large enough effect in the signal ratio; inconclusive means small, poorly fitted or top-dose-only effect, or a change in a side signal; inactive means no such curve, though single readings can be large or run the other way; the % refers to the signal ratio; further: 0% is about no effect)
# Outline: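 THP-1 cells (3000/well) exposed to compounds 17 hrs at 37 C. Secreted TNF-alpha detected by HTRF with cryptate- and XL665-labeled anti-TNF-alpha antibodies after 3 hr at room temperature.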
# [17] = molecular target: Glucocorticoid receptor (Homo sapiens) (UniProt P04150); test: qHTS assay for small molecule antagonists of glucocorticoid receptor signaling (AID 588533; active means well fitted inhibition curve with a large enough effect in the signal ratio, with a control signal flat, not every such curve was filed as active; inconclusive means small, poorly fitted or top-dose-only effect, or effect the other way, or a change in a side signal; the % refers to the signal ratio;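 further: cells stimulated with 2 nM dexamethasone as agonist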; further: potency means the concentration at half of the fitted maximal effect)
# Outline: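 Antagonist-mode qHTS: compound titrations added to GRE-bla HeLa cells, then dexamethasone 2 nM final; 18 h, 37 C. CCF4 FRET fluorescence normalized to dexamethasone and DMSO; IC50 from Hill fit.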
# [18] = molecular target: Peroxisome proliferator-activated receptor delta (Homo sapiens) (UniProt Q03181); test: qHTS assay for small molecule antagonists of peroxisome proliferator-activated receptor delta signaling (AID 588535; active means well fitted inhibition curve with a large enough effect in the signal ratio, with a control signal flat, not every such curve was filed as active; inconclusive means small, poorly fitted or top-dose-only effect, or effect the other way, or a change in a side signal; inactive means no such curve, though single readings can be large or run the other way; the % refers to the signal ratio)
# Outline: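 Reporter: UAS-bla under PPAR-delta response element, HEK293T host. Medium: 2% charcoal/dextran FBS. Dosing: titration, 18 hrs, 37 C. Detection: CCF4, 2 hrs RT, 405 ex/460 and 530 em.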
# [19] = molecular target: Bile acid receptor (Homo sapiens) (UniProt Q96RI1); test: qHTS assay for small molecule antagonists of farnesoid X receptor signaling (AID 588526); further: on the % scale 0 is the no-effect control and ±100 the full control effect
# Outline: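 Concentration-response titrations were fitted to the Hill equation for half-maximal inhibition and maximal response, with data normalised to 50 uM chenodeoxycholic acid and DMSO control wells. Cells: FXR-UAS-bla HEK293T, dialyzed FBS.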
# Sequence of Thyroid hormone receptor beta (Homo sapiens) (P10828 whole entry, looked up): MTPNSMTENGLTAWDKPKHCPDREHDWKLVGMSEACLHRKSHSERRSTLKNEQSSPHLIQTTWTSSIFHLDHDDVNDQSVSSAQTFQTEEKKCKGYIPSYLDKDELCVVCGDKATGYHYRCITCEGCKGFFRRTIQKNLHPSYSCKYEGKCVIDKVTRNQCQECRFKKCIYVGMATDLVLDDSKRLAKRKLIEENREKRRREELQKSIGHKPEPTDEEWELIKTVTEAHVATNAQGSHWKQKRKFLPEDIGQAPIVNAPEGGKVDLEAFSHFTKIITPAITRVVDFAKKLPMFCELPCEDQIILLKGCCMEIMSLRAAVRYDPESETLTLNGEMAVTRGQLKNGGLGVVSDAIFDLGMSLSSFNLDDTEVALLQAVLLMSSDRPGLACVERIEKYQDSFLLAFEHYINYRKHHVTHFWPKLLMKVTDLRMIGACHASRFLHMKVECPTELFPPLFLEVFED
# Sequence of Vitamin D3 receptor (Homo sapiens) (P11473 whole entry, looked up): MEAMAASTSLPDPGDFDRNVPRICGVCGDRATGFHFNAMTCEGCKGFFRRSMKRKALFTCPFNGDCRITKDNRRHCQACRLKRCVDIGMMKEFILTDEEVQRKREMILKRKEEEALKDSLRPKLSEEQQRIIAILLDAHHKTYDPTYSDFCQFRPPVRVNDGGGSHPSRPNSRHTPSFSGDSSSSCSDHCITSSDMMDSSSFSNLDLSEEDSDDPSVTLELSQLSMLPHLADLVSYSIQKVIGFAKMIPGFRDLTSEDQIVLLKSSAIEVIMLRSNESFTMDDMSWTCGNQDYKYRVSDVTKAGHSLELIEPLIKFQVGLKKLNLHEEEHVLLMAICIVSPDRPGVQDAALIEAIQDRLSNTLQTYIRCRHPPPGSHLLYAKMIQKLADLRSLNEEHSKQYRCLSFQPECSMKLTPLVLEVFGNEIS
# Sequence of Glucocorticoid receptor (Homo sapiens) (P04150 whole entry, looked up): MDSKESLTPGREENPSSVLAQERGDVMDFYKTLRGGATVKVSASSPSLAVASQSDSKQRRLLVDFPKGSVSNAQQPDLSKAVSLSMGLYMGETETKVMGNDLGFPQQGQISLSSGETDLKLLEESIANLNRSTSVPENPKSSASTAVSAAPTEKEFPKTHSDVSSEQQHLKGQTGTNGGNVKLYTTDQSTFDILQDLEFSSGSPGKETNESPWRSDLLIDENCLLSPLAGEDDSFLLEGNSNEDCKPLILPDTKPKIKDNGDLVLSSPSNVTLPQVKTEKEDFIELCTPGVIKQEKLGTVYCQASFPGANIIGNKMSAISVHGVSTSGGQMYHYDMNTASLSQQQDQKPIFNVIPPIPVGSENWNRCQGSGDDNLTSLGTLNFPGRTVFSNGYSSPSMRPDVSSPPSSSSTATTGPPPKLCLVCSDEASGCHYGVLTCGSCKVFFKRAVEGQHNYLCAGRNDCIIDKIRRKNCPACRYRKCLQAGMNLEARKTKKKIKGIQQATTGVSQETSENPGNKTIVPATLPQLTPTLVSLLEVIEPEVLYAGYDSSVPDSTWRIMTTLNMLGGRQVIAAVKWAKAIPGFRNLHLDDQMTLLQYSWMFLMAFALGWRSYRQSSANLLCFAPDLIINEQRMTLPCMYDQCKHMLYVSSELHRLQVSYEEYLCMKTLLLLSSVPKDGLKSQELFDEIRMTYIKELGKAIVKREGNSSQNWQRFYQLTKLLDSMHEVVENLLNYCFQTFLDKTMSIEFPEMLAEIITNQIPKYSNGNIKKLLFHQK
# Sequence of Retinoic acid receptor RXR-alpha (Homo sapiens) (P19793 whole entry, looked up): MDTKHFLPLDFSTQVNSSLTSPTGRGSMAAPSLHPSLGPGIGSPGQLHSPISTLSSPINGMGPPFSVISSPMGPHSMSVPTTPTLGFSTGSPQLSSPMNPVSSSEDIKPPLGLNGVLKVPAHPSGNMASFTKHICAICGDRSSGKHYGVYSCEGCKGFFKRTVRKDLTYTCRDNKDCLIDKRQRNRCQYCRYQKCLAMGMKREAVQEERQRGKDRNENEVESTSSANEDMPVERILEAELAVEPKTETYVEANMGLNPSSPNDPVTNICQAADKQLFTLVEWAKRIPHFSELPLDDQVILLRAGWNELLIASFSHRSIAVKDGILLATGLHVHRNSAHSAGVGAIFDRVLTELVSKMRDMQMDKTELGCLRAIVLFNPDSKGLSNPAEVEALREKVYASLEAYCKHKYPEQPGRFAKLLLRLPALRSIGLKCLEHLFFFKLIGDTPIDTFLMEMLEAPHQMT
# Sequence of Estrogen receptor (Homo sapiens) (P03372 whole entry, looked up): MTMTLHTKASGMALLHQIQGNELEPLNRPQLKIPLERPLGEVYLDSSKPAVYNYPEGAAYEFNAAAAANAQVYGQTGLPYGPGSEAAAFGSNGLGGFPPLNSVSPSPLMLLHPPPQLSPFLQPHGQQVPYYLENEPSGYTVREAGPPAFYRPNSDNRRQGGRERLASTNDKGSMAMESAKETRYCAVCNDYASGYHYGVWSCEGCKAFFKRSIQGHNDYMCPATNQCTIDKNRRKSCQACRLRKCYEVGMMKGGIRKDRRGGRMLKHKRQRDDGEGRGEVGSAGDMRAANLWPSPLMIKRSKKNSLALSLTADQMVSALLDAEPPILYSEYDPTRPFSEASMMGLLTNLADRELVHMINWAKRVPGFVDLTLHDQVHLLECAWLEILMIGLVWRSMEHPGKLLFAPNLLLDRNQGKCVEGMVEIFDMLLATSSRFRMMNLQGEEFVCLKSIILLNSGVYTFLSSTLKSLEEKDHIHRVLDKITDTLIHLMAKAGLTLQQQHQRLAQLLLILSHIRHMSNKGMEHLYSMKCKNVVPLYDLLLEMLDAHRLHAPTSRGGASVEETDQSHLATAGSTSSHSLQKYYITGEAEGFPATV
# Sequence of Tumor necrosis factor (Homo sapiens) (P01375 whole entry, looked up): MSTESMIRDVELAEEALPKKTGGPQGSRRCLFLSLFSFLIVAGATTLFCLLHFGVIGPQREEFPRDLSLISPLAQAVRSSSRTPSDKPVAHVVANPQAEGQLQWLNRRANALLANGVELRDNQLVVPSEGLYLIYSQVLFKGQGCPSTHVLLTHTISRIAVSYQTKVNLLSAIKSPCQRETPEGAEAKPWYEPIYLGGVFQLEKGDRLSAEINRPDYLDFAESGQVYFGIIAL
# Sequence of 3',5'-cyclic-AMP phosphodiesterase 4B (Homo sapiens) (Q07343 whole entry, looked up): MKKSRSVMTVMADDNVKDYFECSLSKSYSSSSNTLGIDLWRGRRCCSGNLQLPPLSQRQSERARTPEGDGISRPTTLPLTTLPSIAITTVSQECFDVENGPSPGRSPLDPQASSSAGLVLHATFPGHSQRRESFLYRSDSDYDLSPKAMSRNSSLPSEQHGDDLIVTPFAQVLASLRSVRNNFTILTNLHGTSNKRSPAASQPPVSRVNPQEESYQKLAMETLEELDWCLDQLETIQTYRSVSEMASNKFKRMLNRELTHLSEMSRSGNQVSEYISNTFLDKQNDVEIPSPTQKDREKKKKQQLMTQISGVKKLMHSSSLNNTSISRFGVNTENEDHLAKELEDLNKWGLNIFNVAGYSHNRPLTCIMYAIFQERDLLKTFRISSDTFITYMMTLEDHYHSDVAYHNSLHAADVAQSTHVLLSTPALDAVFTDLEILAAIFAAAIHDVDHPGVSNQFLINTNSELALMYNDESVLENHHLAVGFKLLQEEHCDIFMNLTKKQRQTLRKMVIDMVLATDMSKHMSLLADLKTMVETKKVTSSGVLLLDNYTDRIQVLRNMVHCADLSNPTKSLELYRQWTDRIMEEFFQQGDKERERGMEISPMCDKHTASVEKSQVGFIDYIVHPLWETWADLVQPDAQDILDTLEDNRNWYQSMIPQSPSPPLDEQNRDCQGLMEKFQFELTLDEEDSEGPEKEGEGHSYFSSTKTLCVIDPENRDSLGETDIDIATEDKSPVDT
# Sequence of Cytochrome P450 2D6 (Homo sapiens) (P10635 whole entry, looked up): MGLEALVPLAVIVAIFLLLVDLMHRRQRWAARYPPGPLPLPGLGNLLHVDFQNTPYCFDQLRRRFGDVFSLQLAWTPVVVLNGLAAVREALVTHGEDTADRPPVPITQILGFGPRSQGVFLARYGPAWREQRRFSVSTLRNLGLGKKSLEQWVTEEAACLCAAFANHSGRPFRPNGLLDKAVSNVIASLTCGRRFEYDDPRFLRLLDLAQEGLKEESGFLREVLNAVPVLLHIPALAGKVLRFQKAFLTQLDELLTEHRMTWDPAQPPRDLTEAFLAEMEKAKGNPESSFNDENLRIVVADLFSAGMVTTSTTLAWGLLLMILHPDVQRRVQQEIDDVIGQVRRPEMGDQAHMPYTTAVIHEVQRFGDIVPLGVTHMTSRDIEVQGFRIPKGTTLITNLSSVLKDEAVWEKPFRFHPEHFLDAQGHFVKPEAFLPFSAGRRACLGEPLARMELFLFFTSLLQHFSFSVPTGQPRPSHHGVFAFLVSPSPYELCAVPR
# Sequence of Bile acid receptor (Homo sapiens) (Q96RI1 whole entry, looked up): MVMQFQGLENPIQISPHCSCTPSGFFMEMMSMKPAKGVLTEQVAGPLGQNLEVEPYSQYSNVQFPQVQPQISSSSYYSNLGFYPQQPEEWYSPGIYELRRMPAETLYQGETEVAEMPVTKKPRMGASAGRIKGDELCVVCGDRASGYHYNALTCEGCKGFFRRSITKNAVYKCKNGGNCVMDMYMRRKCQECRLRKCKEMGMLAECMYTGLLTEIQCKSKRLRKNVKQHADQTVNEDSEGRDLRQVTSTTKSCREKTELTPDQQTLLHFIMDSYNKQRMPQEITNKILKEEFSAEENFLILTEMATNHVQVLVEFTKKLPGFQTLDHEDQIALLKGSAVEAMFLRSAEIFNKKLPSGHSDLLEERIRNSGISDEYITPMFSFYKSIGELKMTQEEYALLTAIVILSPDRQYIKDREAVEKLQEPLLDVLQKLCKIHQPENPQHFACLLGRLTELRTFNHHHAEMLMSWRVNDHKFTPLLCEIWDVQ
smiles,measurement,setting,value
Nc1ccc2cc3ccccc3cc2c1,Potency,[1],2.37 µM (active)
O=C1OC2(c3cc(Br)c(O)c(Br)c3Oc3c2cc(Br)c(O)c3Br)c2c(Cl)c(Cl)c(Cl)c(Cl)c21,Potency,[2],inactive
same,outcome,[3],inactive
same,activation,[4],0.908% (inactive)
same,Potency,[5],inactive
same,max response,[6],20.8%
same,max response,[7],7.11% (inactive)
same,activity change % (negative = inhibition),[8],2.12% (inactive)
same,Potency,[1],66.8 µM (active)
O=C1OC(O)C(C(Cl)Cl)=C1Cl (stereo not drawn),activation,[4],-17.9% (inactive)
same,Potency,[5],44.7 µM (active)
same,outcome,[9],inactive
same,max response,[6],-8.4%
same,max response,[7],-25.5% (inactive)
same,Potency,[1],29.8 µM (active)
same,activation,[10],-1.76% (inactive)
same,activation,[11],-0.496% (inactive)
same,outcome,[12],inactive
COc1cc2c(c(OC)c1OC)-c1ccc(OC)c(=O)cc1[C@H](NC(C)=O)CC2,Potency,[13],inactive
same,Potency,[14],inactive
same,outcome,[14],inactive
ClC1=C(Cl)C(Cl)(Cl)C(Cl)=C1Cl,Potency,[2],inactive
same,outcome,[3],inactive
same,activation,[4],4.1% (inactive) and -7.79% (inactive)
same,Potency,[5],inactive
same,outcome,[9],inactive
same,max response,[15],-6.21% and -5.28%
same,max response,[6],5.17% and -3.52%
same,max response,[7],-8.53% (inactive) and -12% (inactive)
same,activity change % (negative = inhibition),[8],-17.2% (inactive) and -1.82% (inactive)
same,activation,[11],-0.183% (inactive) and -0.468% (inactive)
same,outcome,[16],inactive
same,outcome,[12],inactive
C/C=C1\C(=O)C[C@H]2[C@@H]3CCC4=CC(=O)CC[C@]4(C)[C@H]3CC[C@]12C,Potency,[1],2.98 µM (active)
same,activation,[11],-4.79% (inactive)
same,outcome,[16],inactive
CCCCCCCC[N+](CCCCCCCC)(CCCCCCCC)CCCCCCCC,Potency,[5],inactive
same,Potency,[1],8.41 µM (active)
same,outcome,[16],inactive
O=Cc1ccc(Cl)c(Cl)c1,activation,[4],-2.24% (inactive)
same,Potency,[17],inactive
same,outcome,[18],inactive
same,Potency,[5],inactive
same,outcome,[9],inactive
same,max response,[15],2.17%
same,activity change % (negative = inhibition),[8],11% (inactive)
same,activation,[10],-1.08% (inactive)
same,activation,[11],-0.954% (inactive)
same,outcome,[16],inactive
same,outcome,[12],inactive
CC/C(=C(\c1ccccc1)c1ccc(OCCN(C)C)cc1)c1ccc(O)cc1,activation,[4],5.28% (inactive)
same,outcome,[9],inactive
same,outcome,[16],inactive
CN(C)c1ccc(C2(c3ccc(N(C)C)cc3)OC(=O)c3cc(N(C)C)ccc32)cc1,Potency,[2],inactive
same,outcome,[18],inactive
same,Potency,[5],inactive
same,max response,[6],-30.3%
same,max response,[7],32.7% (inactive)
same,activity change % (negative = inhibition),[8],12.5% (inactive)
same,Potency,[10],50.1 µM (active)
same,outcome,[12],inactive
Cc1cc(Nc2ccc(O)cc2)ccc1N,Potency,[19],inactive
same,Potency,[5],inactive
same,outcome,[9],inactive
same,max response,[15],-10.3%
same,max response,[6],-15.7%
same,max response,[7],21.4% (inactive)
same,activity change % (negative = inhibition),[8],-8.81% (inactive)
same,outcome,[12],inactive
c1cc(OCC2CO2)cc(OCC2CO2)c1 (stereo not drawn),outcome,[3],inactive
same,activation,[4],4.18% (inactive) and -8.77% (inactive)
same,outcome,[9],inactive
same,outcome,[16],inactive
same,outcome,[12],inactive
O=C(OCC(COC(=O)c1ccccc1)(COC(=O)c1ccccc1)COC(=O)c1ccccc1)c1ccccc1,outcome,[16],inactive
same,outcome,[12],inactive
c1ccc2c(c1)ccc1cc3c(ccc4ccccc43)cc12,Potency,[2],inactive
same,Potency,[19],inactive
same,max response,[15],-11.8%
same,outcome,[12],inactive
CCC(C)Nc1ccc(NC(C)CC)cc1 (stereo not drawn),Potency,[2],6.31 µM [inconclusive] (active)
same,activation,[4],1.29% (inactive) and -5.53% (inactive)
same,Potency,[17],35.5 µM (active)
same,Potency,[5],6.31 µM (active)
same,outcome,[9],inactive
same,max response,[6],-40%
same,Potency,[7],28.2 µM (active)
CC(=O)Nc1ccc(C(=O)CCl)cc1,activation,[4],-4.98% (inactive) and -25.5% (inactive)
same,Potency,[17],39.8 µM (active)
same,Potency,[5],25.1 µM (active)
same,Potency,[10],31.6 µM (active)
same,activation,[11],-3.62% (inactive)
C[C@H](N)C1CCC(C(=O)Nc2ccncc2)CC1 (stereo partly drawn),Potency,[13],inactive
